Test results as given in PubChem BioAssay AID521 (Sanford-Burnham Center for Chemical Genomics, 2006).
Several values for one entry are separate records, joined by “and”; a condition that tells them apart may be missing. Equal entries are not always repeated. About 730 (0.66%) of roughly 110,000 compounds were called active. For the sample, actives were picked, then their nearest neighbours and some compounds at random. A number with no mark means an inactive call. Rule as the data show it: active = inhibition above about 50%; inconclusive = no clear call, values can overlap the other calls; inactive = below that.

Target: Tyrosine-protein phosphatase non-receptor type 7 (Homo sapiens) (UniProt P35236)
Sequence (P35236 whole entry, looked up): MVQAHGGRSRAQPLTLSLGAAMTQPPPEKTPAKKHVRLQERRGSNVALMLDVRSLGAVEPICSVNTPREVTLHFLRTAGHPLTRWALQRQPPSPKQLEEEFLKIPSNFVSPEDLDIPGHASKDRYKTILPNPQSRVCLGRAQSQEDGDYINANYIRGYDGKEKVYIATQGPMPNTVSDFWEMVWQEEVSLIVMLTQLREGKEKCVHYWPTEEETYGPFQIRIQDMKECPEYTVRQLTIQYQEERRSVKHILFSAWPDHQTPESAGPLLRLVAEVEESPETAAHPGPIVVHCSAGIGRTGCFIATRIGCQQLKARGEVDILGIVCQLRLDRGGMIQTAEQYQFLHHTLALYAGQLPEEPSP
Assay: HePTP tyrosine phosphatase activity blockers – biochemical, absorbance, leukemia target, primary screen (AID 521);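 also: plate controls were vehicle for no effect and reference inhibitor for full effect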
Conditions: recombinant HePTP phosphatase activity, OD absorbance; at 20 µM; active compounds read high

SMILES	inhibition
CCN(C(=S)NC(=O)c1cccnc1)c1ccccc1	3.3%
COc1cc(/C=C2\SC(=S)NC2=O)cc(Br)c1OCc1c(C)no[n+]1[O-]	-10.3%
COc1cc(C(C)=O)ccc1OC(=O)CN1C(=O)c2ccccc2C1=O	-2.9%
O=C(/C=C/c1ccc([N+](=O)[O-])cc1)N1CCc2ccccc2C1	-1.1%
O=C(O)CCCCCCCCCCN1C(=O)/C(=C/c2ccc(Br)cc2)SC1=S	70.7% (active)
COC(=O)c1cc(NC(=O)c2ccc(-c3cc(Cl)ccc3Cl)o2)cc(C(=O)OC)c1	-24.3%
CSc1nc(N)c(C#N)c(-c2ccccc2Cl)c1C#N	-5.7%
CCCOc1ccc(N2C(=O)CC(NCCc3ccc(Cl)cc3)C2=O)cc1 (centres undefined)	-18.1%
CC(=O)n1nc(C)c2c1C[C@@H]1[C@H]2C1(C)C	2.1%
Cc1ccc(NC(=O)c2cc(-c3ccc(C)o3)nc3ccccc23)nc1	2.7%
CC(=O)NC1=NC(=O)/C(=C\c2ccc(-c3cc([N+](=O)[O-])ccc3C)o2)S1	-13.7%
Cc1cc(C)c2nc3s/c(=C\c4ccc(N(C)C)cc4)c(=O)n3c2c1	8.6%
CC(C)c1ccc(C=NCCCO)cc1	-12.6%
CC1=NN(c2ccc(S(N)(=O)=O)cc2)C(=O)/C1=C\c1ccc(-c2ccc(Cl)c(C(=O)O)c2)o1	9.9%
Cn1cnnc1Sc1nc2c(c(=O)n(C)c(=O)n2C)n1Cc1ccc(F)cc1	-3.2%
COc1ccc(C(=O)ON=C2c3ccccc3-c3ccccc32)cc1OC	62.3% (active)
CN(C)c1ccc(/C=C2\SC(=S)N(c3cccc(C(=O)O)c3)C2=O)cc1	104% (active)
Cc1ccccc1NC(=O)c1c(NC(=O)C(C)(C)C)sc2c1CCC(C)C2 (centres undefined)	3.9%
O=C1CC(N2CCN(c3ccccc3F)CC2)C(=O)N1c1cccc(Cl)c1 (centres undefined)	5.6%
CCOC(=O)c1cnn(-c2ccccc2)c1NC(=O)c1ccc([N+](=O)[O-])cc1	1.7%

SMILES	inhibition
COC(=O)c1ccc(C(=O)Nc2cc(Cl)ccc2Cl)cc1NC(=O)c1ccccc1C	-11.5%
Cc1ccc2ccc3cccc(S(=O)(=O)O)c3c2n1	2.1%
Cc1cccc(N2CCN(C(=O)C(Cl)(Cl)Cl)CC2)c1C	5.3%
CN(C)c1ccc(C2/C(=C(\O)c3ccccc3)C(=O)C(=O)N2CCCC(=O)O)cc1 (centres undefined)	3.2%
COc1ccc(OC)c(N(CC(=O)Nc2cccc(Cl)c2)S(=O)(=O)c2ccc(OC)c(OC)c2)c1	-8.4%
CCOc1ccc(NC(=S)NC(NC(=O)c2cccc(C)c2)C(Cl)(Cl)Cl)cc1 (centres undefined)	4.6%
COC(=O)c1ccccc1NC(=O)COc1cccc2ccccc12	3.5%
CCc1ccc(-n2c(C)cc(/C=C3/SC(=S)NC3=O)c2C)cc1	7.1%
Cc1ccc(/C=C/C(=O)Nc2nc3ccc(S(C)(=O)=O)cc3s2)cc1	-6.1%
Cc1cc(C)c2nc3s/c(=C\c4ccc(-c5ccccc5C(=O)O)o4)c(=O)n3c2c1	103% (active)
Cc1ccc(OCC(=O)NCc2ccc(F)cc2)c(Br)c1	0%
COc1cc(/C=C2\C(=O)NC(=S)N(c3cccc(Br)c3)C2=O)c([N+](=O)[O-])cc1OC	102% (active)
O=C(COc1ccc2ccccc2c1Br)c1ccc(Br)cc1	3%
N#Cc1c2c(c(N3CCN(CCO)CC3)n3c1nc1ccccc13)CCCC2	4.3%
CCc1ccc2oc(-c3ccc(C)c(NC(=O)c4cc(OC)cc(OC)c4)c3)nc2c1	-3.6%
O=C1NC(=S)N/C1=C/c1ccc(-c2cccc(Br)c2)o1	3.7%
CN(N)c1nc(N2CCCC2)nc(N2CCCC2)n1	-2.9%
O=C1C2C3CC4C2C(=O)C2(c5ccccc5)C1C3C42 (centres undefined)	-6.6%
O=C1NN(c2ccccc2)C(=O)/C1=C/c1ccc(-c2cccc(C(=O)O)c2)o1	18.1%
Cc1c(Br)c(=O)[nH]c(=O)n1Cc1ccccc1	0.2%

SMILES	inhibition
O=C(Nc1nccs1)C(c1ccccc1)c1ccccc1	-5.8%
CCc1ccc(N2C(=O)NC(=O)/C(=C\c3cc(Cl)c(O)c(Cl)c3)C2=O)cc1	2.7%
O=C(NC(=O)c1ccccn1)NC(c1ccccc1)c1ccccc1	-13% and 2.8%
COc1ccc(Cl)cc1C(=O)Nc1ccc2c3c(cccc13)CC2	-1.6%
COCCNC(=O)/C(=C/c1ccc(-c2cc(Cl)ccc2Cl)o1)NC(=O)c1ccc(C)cc1	5.9%
Cc1ccc(N2NC(=O)/C(=C/c3ccc(O)c(O)c3)C2=O)cc1C	-5.6%
COc1ccc(-c2noc(-c3ccc(Br)cc3)n2)cc1	-4.6%
CCOC(=O)c1c(Nc2ccc(C)cc2)csc1C	5.4%
COc1ccc2ccccc2c1/C=N/NC(=O)c1cc(C)[nH]n1	0.2%
COc1ccc(C(=O)Nc2nc(C34CC5CC(CC(C5)C3)C4)c(C)s2)cc1	-13.5%
COc1ccc(NC(=O)c2cccc(F)c2)cc1OC	9.7%
O=[N+]([O-])c1ccc(N2CCN(CCO)CC2)cc1NC(c1ccccc1)c1ccccc1	-10.6%
Cc1ccc(S(=O)(=O)Nc2ccc(NC(=O)C3C4C=CC(O4)C3C(=O)O)cc2)cc1 (centres undefined)	-5.5%
O=C1NN(c2ccccc2)C(=O)/C1=C/c1cccc(F)c1	7.6%
CSc1nc(=O)n(C)c(C)c1C(C)=O	-0.4%
Cc1ccc(N2C(=O)NC(=O)/C(=C\c3cccc(C)c3)C2=O)cc1	4.7%
COc1cc2c(cc1C)/C(=N/OC(=O)c1ccc(OC)c([N+](=O)[O-])c1)CCC2	-10.5%
CC(C)(C)c1ccc(OCC(=O)Nc2cccc(NC(=O)c3ccccc3)c2)cc1	-1.7%
COC(=O)c1ccccc1NC(=O)c1ccc(Cl)cc1	72.5% (active)
